We go through 14 compounds from PubChem BioAssay.

Activity calls are given as the source filed them.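 Rule for the calls, unless noted: active = visually confirmed hit in the image check and inhibition above 20%; inconclusive = visually confirmed hit but inhibition not above 20%; inactive = no visual hit in the image check.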

A short description of experiment [1]: inhibitors of TNFa-induced NFkB p65 translocation, primary screen, imaging, HUVEC, MLSMR starter and 10KST1 sets (AID 438;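 active = inhibition above 20% together with a positive visual image hit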;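 note: compound added about 3h40 before a 20 min TNFalpha stimulation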;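 for inhibition: signal is the nuclear over cytoplasmic p65 intensity ratio per well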). The following applies: HUVEC TNFa-induced p65 nuclear translocation; cell count: measured here: nuclei count (cytotoxicity indicator), at 2.08 µM; inhibition: at 2 µM, stronger effect = higher value, 0% TNFa-plus-vehicle, 100% no-TNFa wells.
Experiment [2] in a line: inhibitors of mutant huntingtin aggregation, primary screen, imaging, exon1htt(103Q)mCFP cells, high-content imaging (AID 483;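 active = visual image review flags a hit and inhibition of aggregation exceeds 20%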;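 note: compound exposure lasted 3 days before fixation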;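 for nuclei count: percent of the per-plate median nuclei count of sample wells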). The following applies: exon1htt(103Q)mCFP cell line, aggregate imaging, at 2 µM; inhibition of aggregation: stronger effect = higher value; nuclei count: measured here: cell count, toxicity.
Experiment [3] in a line: inhibitors of E-selectin induction by TNFa, primary screen, imaging, HUVEC, immunofluorescence, MLSMR starter and 10KST1 sets (AID 487).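 For inhibition: signal is fraction of cell area covered by stained E-selectin grains.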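 For nuclei count: 100% = median nuclei count of all wells on the same plate.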 As to conditions: HUVEC TNFalpha-induced E-selectin immunofluorescence imaging, at 2 µM; inhibition: stronger effect = higher value; nuclei count: measured here: cell number, toxicity.
Experiment [4] concerns the target Voltage-gated potassium channel subunit beta-2 (Rattus norvegicus) (UniProt P62483). In words: KvBeta enzyme negative modulators, primary screen, biochemical, NADPH fluorescence (AID 622;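 active = fluorescence slope higher than the sample average by over 3 SD, cut at about -0.22 in these data, passing the limit was not always enough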;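 note: slope of raw intensity against log time taken from 70 to 1610 s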). The following applies: recombinant KvBeta, 4-cyanobenzaldehyde reduction, at 10 µM, stronger effect = higher value.
Experiment [5] shares this target. The experiment in a line: KvBeta positive modulators, primary screen, biochemical, NADPH fluorescence (AID 623;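 active = NADPH fluorescence slope more negative than the mean of all samples by about 3 SD, 99.7% confidence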;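 note: fluorescence intensity change per second fitted from 20 to 320 s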). The following applies: Recombinant KvBeta, NADPH fluorescence decrease slope, 10 min; at 10 µM; stronger effect = lower value.
For experiment [6], the target named is Alpha-2C adrenergic receptor (Homo sapiens) (UniProt P18825). The experiment in a line: modulators of alpha2C/GIRK thallium flux, primary screen, cell-based, HEK293 alpha2C/GIRK1/2 (AID 624;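 active = fluorescence slope after compound addition differing from the mean of all screened samples at 99.7% confidence, in either direction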;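 note: slope of fluorescence ratio to pre-addition baseline per second over 15 to 24 s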). The following applies: thallium flux BTC fluorescence, at 10 µM, actives lie on both sides.
Experiment [7] is described as follows: inhibitors of Sendai virus-induced IRF3 signaling, primary screen, TLR/RLR signaling modifier project, cell-based, Sendai virus stimulus, luciferase, 10K MLSCN set (AID 602276;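 active = inhibition at or above 50% at 10 µM; inactive = inhibition below 50%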;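 note: firefly luciferase from ISG56 promoter only with Renilla not read in this screen; 0% = Sendai virus plus DMSO and 100% = medium plus DMSO without virus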). The following applies: HEK293 RL24 IRF3 luciferase reporter, at 10 µM, stronger effect = higher value.
A short description of experiment [8]: inhibitors of poly I:C-induced TLR3 signaling, primary screen, cell-based, poly I:C stimulus, luciferase, 10K MLSCN set (AID 602277;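 active = inhibition of the reporter signal at or above 50%; inactive = inhibition below 50%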). As to conditions: HEK293-TLR3 RL24 IRF3 luciferase reporter, at 10 µM, stronger effect = higher value. In general terms: In a reporter assay the amount or activity of a reporter protein is the signal.

Chain of Voltage-gated potassium channel subunit beta-2 (Rattus norvegicus) (P62483 whole entry, looked up): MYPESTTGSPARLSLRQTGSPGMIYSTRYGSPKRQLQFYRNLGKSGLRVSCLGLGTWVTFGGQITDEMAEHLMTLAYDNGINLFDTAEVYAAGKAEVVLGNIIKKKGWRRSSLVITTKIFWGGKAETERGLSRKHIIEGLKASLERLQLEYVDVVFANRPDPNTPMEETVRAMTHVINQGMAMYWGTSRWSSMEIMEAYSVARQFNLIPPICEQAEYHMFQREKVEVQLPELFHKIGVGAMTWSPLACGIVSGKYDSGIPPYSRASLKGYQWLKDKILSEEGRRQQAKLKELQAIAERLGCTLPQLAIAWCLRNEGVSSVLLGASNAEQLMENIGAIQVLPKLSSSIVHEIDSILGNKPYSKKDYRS
Chain of Alpha-2C adrenergic receptor (Homo sapiens) (P18825 whole entry, looked up): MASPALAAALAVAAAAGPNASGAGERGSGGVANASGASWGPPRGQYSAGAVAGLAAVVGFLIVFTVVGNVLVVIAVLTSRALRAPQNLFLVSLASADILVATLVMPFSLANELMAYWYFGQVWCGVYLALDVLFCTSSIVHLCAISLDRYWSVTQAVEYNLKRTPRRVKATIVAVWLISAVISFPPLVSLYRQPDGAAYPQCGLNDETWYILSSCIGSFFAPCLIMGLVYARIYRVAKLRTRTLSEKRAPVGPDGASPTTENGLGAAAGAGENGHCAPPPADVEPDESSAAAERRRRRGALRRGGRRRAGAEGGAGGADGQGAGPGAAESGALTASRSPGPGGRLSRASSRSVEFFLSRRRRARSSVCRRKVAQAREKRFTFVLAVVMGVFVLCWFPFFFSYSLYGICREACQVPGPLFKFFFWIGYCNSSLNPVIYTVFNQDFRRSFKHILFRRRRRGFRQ

For orientation: inhibition means the relative decrease from the control value, in per cent. Regarding `CCOC(=O)c1cc(NC(=O)SCC(=O)O)c(C)nc1C`, the cell count in experiment [1] turned out to be 762. Besides, the inhibition in experiment [1] was 5.1% (inactive); in experiment [3], -99.8% (inactive); in experiment [7], 7.76% (inactive); in experiment [8], 9.57% (inactive). In experiment [2], the inhibition of aggregation was -19.7% (inactive). Besides, the nuclei count in experiment [2] amounted to 111%; in experiment [3], 128%. Also, in experiment [4], the fluorescence slope was -0.484 (inactive). Further, the NADPH fluorescence slope in experiment [5] is -3.2e-05 (inactive). Also, the slope in experiment [6] was 0.0071 (inactive).
On to `CN1C(=O)C(CC(=O)N2CCN(C(c3ccccc3)c3ccccc3)CC2)N(C)C1=O` (centres undefined), for which the cell count in experiment [1] worked out at 281. Also, the inhibition in experiment [1] was -2.3% (inactive); in experiment [3], 20.6% (inactive); in experiment [7], 1.7% (inactive); in experiment [8], 22.8% (inactive). The inhibition of aggregation in experiment [2] was 9.8% (inactive). Besides, the nuclei count came out at 97.2% in experiment [2] and 118% in experiment [3]. In addition, the fluorescence slope in experiment [4] is -0.288 (inactive). Besides, the NADPH fluorescence slope in experiment [5] is 5.9e-06 (inactive). Also, the slope in experiment [6] was 0.00745 (inactive).
Regarding `N#Cc1cc2ccc(N3CCOCC3)cc2cc1C#N`, the cell count in experiment [1] turned out to be 421. The inhibition in experiment [1] was -6.5% (inactive); in experiment [3], -341% (inactive); in experiment [7], 7.25% (inactive); in experiment [8], 26.1% (inactive). For the same compound, in experiment [2], the inhibition of aggregation was 9.5% (inactive). The nuclei count in experiment [2] was 76.5%; in experiment [3] it was 103%. Besides, the fluorescence slope in experiment [4] is -0.0128 (active). The NADPH fluorescence slope in experiment [5] was 1.2e-05 (inactive). Further, the slope in experiment [6] is 0.00303 (inactive).
For `S=c1[nH]nc(-c2ccccc2)n1C1C=CCCC1` (centres undefined), the cell count in experiment [1] turned out to be 240. Further, the inhibition in experiment [1] was 0.4% (inactive); in experiment [3] it was -329% (inactive); in experiment [7] it was 4.48% (inactive); in experiment [8] it was 35.6% (inactive). Moreover, the inhibition of aggregation in experiment [2] was 14.7% (inactive). In addition, the nuclei count was 94% in experiment [2] and 146% in experiment [3]. Besides, the fluorescence slope in experiment [4] was -0.465 (inactive). Also, in experiment [5], the NADPH fluorescence slope is -1.5e-05 (inactive). For the same compound, the slope in experiment [6] is 0.00318 (inactive).
Turning to `CCCCOC(=O)CN1C(=O)c2ccc(C(=O)OCCCC)cc2C1=O`, the cell count in experiment [1] came to 619. In addition, the inhibition was -4.1% (inactive) in experiment [1], -48.1% (inactive) in experiment [3], -2.49% (inactive) in experiment [7] and 26% (inactive) in experiment [8]. Moreover, in experiment [2], the inhibition of aggregation is -4.5% (inactive). Moreover, the nuclei count in experiment [2] amounted to 36.7%; in experiment [3], 88.2%. Further, the fluorescence slope in experiment [4] was -0.486 (inactive). For the same compound, in experiment [5], the NADPH fluorescence slope was -2.2e-05 (inactive). Further, the slope in experiment [6] was 0.00602 (inactive).
As to `O=C(CSc1nnc(COc2ccc(Cl)cc2)o1)OC1CCCCC1`, in experiment [1], the cell count was found to be 530. For the same compound, the inhibition is -5.9% (inactive) in experiment [1], 9.7% (inactive) in experiment [3], 1.22% (inactive) in experiment [7] and -1.92% (inactive) in experiment [8]. Also, the inhibition of aggregation in experiment [2] was -7.1% (inactive). Moreover, the nuclei count in experiment [2] was 119%; in experiment [3], 103%. The fluorescence slope in experiment [4] was -0.524 (inactive). In addition, in experiment [5], the NADPH fluorescence slope is -5.9e-07 (inactive). In experiment [6], the slope was 0.00539 (inactive).
In the case of `COC(=O)c1c(-c2cccs2)csc1NC(=O)CN1CCOCC1`, in experiment [1], the cell count stood at 345. For the same compound, the inhibition in experiment [1] is 6% (inactive); in experiment [3], -22.6% (inactive); in experiment [7], 16.1% (inactive); in experiment [8], 3.26% (inactive). In addition, the inhibition of aggregation in experiment [2] was -6.9% (inactive). The nuclei count amounted to 106% in experiment [2] and 119% in experiment [3]. Also, the fluorescence slope in experiment [4] was -0.519 (inactive). Further, the NADPH fluorescence slope in experiment [5] is -5.2e-05 (inactive). Also, the slope in experiment [6] was 0.00516 (inactive).
In the case of `Cn1c(-c2cc(Br)ccc2O)n[nH]c1=S`, the cell count in experiment [1] was found to be 440. For the same compound, the inhibition in experiment [1] was 5.5% (inactive); in experiment [3], -76.5% (inactive); in experiment [7], -4.65% (inactive); in experiment [8] it was -14.4% (inactive). In addition, in experiment [2], the inhibition of aggregation was -2.6% (inactive). Besides, the nuclei count in experiment [2] stood at 109%; in experiment [3], 118%. Also, in experiment [4], the fluorescence slope was -0.51 (inactive). Besides, in experiment [5], the NADPH fluorescence slope is 4.9e-05 (inactive). In experiment [6], the slope is 0.00989 (inactive).
Consider `Cc1ccc(C(=O)CC2(O)C(=O)N(CN3CCOCC3)c3ccccc32)cc1` (centres undefined), for which the cell count in experiment [1] stood at 396. Also, the inhibition was -8.1% (inactive) in experiment [1], -52.9% (inactive) in experiment [3], -4.62% (inactive) in experiment [7] and 5.37% (inactive) in experiment [8]. The inhibition of aggregation in experiment [2] is -5.7% (inactive). Also, the values for the nuclei count in experiment [2] and in experiment [3] were 103% and 99.1%, respectively. For the same compound, the fluorescence slope in experiment [4] was -0.367 (inactive). The NADPH fluorescence slope in experiment [5] is 8.1e-06 (inactive). In experiment [6], the slope is 0.00346 (inactive).
In the case of `COc1ccccc1CN1C(=S)SC(C)(C)C1NO` (centres undefined), the cell count in experiment [1] is 487. Besides, the inhibition in experiment [1] was 10.4% (inactive); in experiment [3], 30.1% (inactive); in experiment [7], 15.8% (inactive); in experiment [8], 21.5% (inactive). Further, in experiment [2], the inhibition of aggregation was -2.9% (inactive). For the same compound, the nuclei count in experiment [2] amounted to 88.5%; in experiment [3] it was 105%. Besides, the fluorescence slope in experiment [4] is -0.499 (inactive). The NADPH fluorescence slope in experiment [5] was -3.5e-05 (inactive). The slope in experiment [6] is 0.00451 (inactive).
As to `CCOc1ccccc1N(CC(=O)NC1CCCC1)C(=O)CCCC(=O)Nc1ccccn1`, the cell count in experiment [1] amounted to 369. In addition, the inhibition in experiment [1] was 5.3% (inactive); in experiment [3], -20% (inactive); in experiment [7], 5.25% (inactive); in experiment [8] it was 19.7% (inactive). For the same compound, in experiment [2], the inhibition of aggregation is 24.9% (inactive). In addition, the results for the nuclei count in experiment [2] and in experiment [3] were 102% and 122%, respectively. In experiment [4], the fluorescence slope was -0.63 (inactive). Further, the NADPH fluorescence slope in experiment [5] is -2.4e-05 (inactive). Besides, in experiment [6], the slope was 0.00589 (inactive).
Turning to `Cc1cccc(N2CCN(C(=O)CCn3c(=S)[nH]c4cc5c(cc4c3=O)OCO5)CC2C)c1` (centres undefined), the cell count in experiment [1] was 488. Besides, the inhibition was 3% (inactive) in experiment [1], -1.8% (inactive) in experiment [3], 9.48% (inactive) in experiment [7] and 38.2% (inactive) in experiment [8]. Moreover, in experiment [2], the inhibition of aggregation was -4.6% (inactive). Also, the nuclei count in experiment [2] turned out to be 112%; in experiment [3], 97.2%. Moreover, the fluorescence slope in experiment [4] was -0.614 (inactive). Also, the NADPH fluorescence slope in experiment [5] is -2.6e-05 (inactive). Also, in experiment [6], the slope is 0.00669 (inactive).
With `CCOC(=O)C(C(=O)OCC)C(C)C#CCN1CCCCC1` (centres undefined), the cell count in experiment [1] is 325. Besides, the inhibition was -1.3% (inactive) in experiment [1], -79.7% (inactive) in experiment [3], 16.5% (inactive) in experiment [7] and 26.6% (inactive) in experiment [8]. Also, the inhibition of aggregation in experiment [2] is -11.4% (inactive). Also, the values for the nuclei count in experiment [2] and in experiment [3] were 99.7% and 113%, respectively. In addition, in experiment [4], the fluorescence slope is -0.322 (inactive). In addition, the NADPH fluorescence slope in experiment [5] is -5.7e-05 (inactive). The slope in experiment [6] was 0.00551 (inactive).
Regarding `Cc1ccc(C(C(=O)NC(C)(C)C)N(C(=O)c2csnn2)c2cccc(F)c2)o1` (centres undefined), in experiment [1], the cell count came to 357. Besides, the inhibition in experiment [1] is 4.3% (inactive); in experiment [3], -33.5% (inactive); in experiment [7], 8.19% (inactive); in experiment [8], 20.7% (inactive). Also, the inhibition of aggregation in experiment [2] was 7.8% (inactive). For the same compound, the nuclei count in experiment [2] was 93.7%; in experiment [3], 81.8%. Also, the fluorescence slope in experiment [4] is -0.492 (inactive). Besides, in experiment [5], the NADPH fluorescence slope is 8.2e-06 (inactive). Moreover, in experiment [6], the slope is 0.00622 (inactive).
